Assay [1] relates to HCC1937. The assay is described as follows: relative cell viability, compound + RSL3, vs DMSO (fraction of DMSO control); higher = less growth inhibition. As to conditions: 72 h.
For assay [2], the system named is MDA-MB-231. The description is as above. As to conditions: 72 h.

Structures can show the parent of a compound that is named as a salt.

The record followed here is the supplement of paper PMC9492666.
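Also: breast cancer cell viability read out with the CCK-8 kit after co-treatment of each compound with the ferroptosis inducer RSL3.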

For the molecule `CN1c2ccccc2C(=O)Nc2cnc(Nc3ccc(N4CCC(O)CC4)cc3)nc21` + COC(=O)c1ccc([C@H]2c3[nH]c4ccccc4c3C[C@H](C(=O)OC)N2C(=O)CCl)cc1 [RSL3], the relative cell viability in assay [1] was found to be 0.206; in assay [2], 0.375.
For the molecule `CN(CCOc1ccc(CC2SC(=O)NC2=O)cc1)c1ccccn1` (configuration not stated) [Rosiglitazone maleate] + COC(=O)c1ccc([C@H]2c3[nH]c4ccccc4c3C[C@H](C(=O)OC)N2C(=O)CCl)cc1 [RSL3], the relative cell viability in assay [1] turned out to be 0.758; in assay [2] it was 0.516.
With `O=C(Nc1ccc(C(O)(C(F)(F)F)C(F)(F)F)cc1)c1ccccc1Cl` + COC(=O)c1ccc([C@H]2c3[nH]c4ccccc4c3C[C@H](C(=O)OC)N2C(=O)CCl)cc1 [RSL3], the relative cell viability in assay [1] came to 0.489; in assay [2], 0.616.
In the case of `CN(C)C(=N)NC(=N)N` [Metformin] + COC(=O)c1ccc([C@H]2c3[nH]c4ccccc4c3C[C@H](C(=O)OC)N2C(=O)CCl)cc1 [RSL3], the relative cell viability in assay [1] stood at 0.335; in assay [2] it was 0.542.
With `CCOC(=O)N1c2ccc(C(F)(F)F)cc2[C@@H](N(Cc2cc(C(F)(F)F)cc(C(F)(F)F)c2)C(=O)OC)C[C@H]1CC` [Torcetrapib] + COC(=O)c1ccc([C@H]2c3[nH]c4ccccc4c3C[C@H](C(=O)OC)N2C(=O)CCl)cc1 [RSL3], the relative cell viability in assay [1] came to 0.642; in assay [2] it was 0.458.
The matching figures for `C[C@H](CCC(=O)O)[C@H]1CC[C@H]2[C@@H]3C[C@H](O)[C@@H]4C[C@H](O)CC[C@]4(C)[C@H]3CC[C@]12C` [Hyodeoxycholic acid] + COC(=O)c1ccc([C@H]2c3[nH]c4ccccc4c3C[C@H](C(=O)OC)N2C(=O)CCl)cc1 [RSL3]: 0.829 and 0.611.
Take `COC(=O)N(CC(=O)O)Cc1cccc(OCc2nc(-c3ccc(Cl)cc3)oc2C)c1` + COC(=O)c1ccc([C@H]2c3[nH]c4ccccc4c3C[C@H](C(=O)OC)N2C(=O)CCl)cc1 [RSL3]: the results for the relative cell viability in assay [1] and in assay [2] were 0.538 and 0.709, respectively.
The matching figures for `C[N+](C)(C)CC(O)CC(=O)[O-]` (stereo not drawn) [L(-)-Carnitine] + COC(=O)c1ccc([C@H]2c3[nH]c4ccccc4c3C[C@H](C(=O)OC)N2C(=O)CCl)cc1 [RSL3]: 0.621 and 0.523.
Consider `COc1ccc2c(=O)c(-c3ccccc3)coc2c1` [7-Methoxyisoflavone] + COC(=O)c1ccc([C@H]2c3[nH]c4ccccc4c3C[C@H](C(=O)OC)N2C(=O)CCl)cc1 [RSL3], for which the values for the relative cell viability in assay [1] and in assay [2] were 0.396 and 0.419, respectively.
For `Cc1cc([N+](=O)[O-])ccc1NS(=O)(=O)c1cc(Cl)ccc1Cl` + COC(=O)c1ccc([C@H]2c3[nH]c4ccccc4c3C[C@H](C(=O)OC)N2C(=O)CCl)cc1 [RSL3] the same measures were 0.264 and 0.515.
On to `CC(C)OC(=O)C(C)(C)Oc1ccc(C(=O)c2ccc(Cl)cc2)cc1` [Fenofibrate] + COC(=O)c1ccc([C@H]2c3[nH]c4ccccc4c3C[C@H](C(=O)OC)N2C(=O)CCl)cc1 [RSL3], for which the relative cell viability in assay [1] was 0.681; in assay [2], 0.606.
The matching figures for `CC1(N)CCN(c2cnc(-c3cccc(Cl)c3Cl)c(N)n2)CC1` [SHP099 hydrochloride] + COC(=O)c1ccc([C@H]2c3[nH]c4ccccc4c3C[C@H](C(=O)OC)N2C(=O)CCl)cc1 [RSL3]: 0.397 and 0.628.
For `Nc1ccc(O)c(C(=O)O)c1` [Mesalamine] + COC(=O)c1ccc([C@H]2c3[nH]c4ccccc4c3C[C@H](C(=O)OC)N2C(=O)CCl)cc1 [RSL3] the same measures were 0.635 and 0.592.
As to `OC[C@H]1O[C@@H](Oc2cc(O)cc(/C=C/c3ccc(O)cc3)c2)[C@H](O)[C@@H](O)[C@@H]1O` [Polydatin] + COC(=O)c1ccc([C@H]2c3[nH]c4ccccc4c3C[C@H](C(=O)OC)N2C(=O)CCl)cc1 [RSL3], the relative cell viability amounted to 0.749 in assay [1] and 0.608 in assay [2].
The matching figures for `O=c1ccc2cc(O)c(O)cc2o1` [Esculetin] + COC(=O)c1ccc([C@H]2c3[nH]c4ccccc4c3C[C@H](C(=O)OC)N2C(=O)CCl)cc1 [RSL3]: 0.301 and 0.497.
Take `COc1cc(N2CCN(C)CC2)ccc1Nc1ncc2c(n1)N(C)c1ccccc1C(=O)N2` + COC(=O)c1ccc([C@H]2c3[nH]c4ccccc4c3C[C@H](C(=O)OC)N2C(=O)CCl)cc1 [RSL3]: the relative cell viability worked out at 0.213 in assay [1] and 0.375 in assay [2].
The matching figures for `Cc1cc(=O)oc2c(O)c(O)ccc12` [7,8-Dihydroxy-4-methylcoumarin] + COC(=O)c1ccc([C@H]2c3[nH]c4ccccc4c3C[C@H](C(=O)OC)N2C(=O)CCl)cc1 [RSL3]: 0.539 and 0.7.
The matching figures for `CN(CCOc1ccc(CC2SC(=O)NC2=O)cc1)c1ccccn1` (configuration not stated) [Rosiglitazone HCl] + COC(=O)c1ccc([C@H]2c3[nH]c4ccccc4c3C[C@H](C(=O)OC)N2C(=O)CCl)cc1 [RSL3]: 0.486 and 0.714.
With `Cc1c(C(=O)NN2CCOCC2)nn(-c2ccc(Cl)cc2Cl)c1-c1ccc(I)cc1` + COC(=O)c1ccc([C@H]2c3[nH]c4ccccc4c3C[C@H](C(=O)OC)N2C(=O)CCl)cc1 [RSL3], the relative cell viability in assay [1] was 0.0566; in assay [2], 0.297.
The matching figures for `COc1cccc(-n2c(=O)[nH]c3cc(Cl)n(-c4ccc(-c5cccc(OC)c5O)cc4)c3c2=O)c1` + COC(=O)c1ccc([C@H]2c3[nH]c4ccccc4c3C[C@H](C(=O)OC)N2C(=O)CCl)cc1 [RSL3]: 0.395 and 0.572.
`O=C(CN1CCN(C(=O)c2ccco2)CC1)Nc1cc(C(F)(F)F)ccc1Cl` + COC(=O)c1ccc([C@H]2c3[nH]c4ccccc4c3C[C@H](C(=O)OC)N2C(=O)CCl)cc1 [RSL3]: the results for the relative cell viability in assay [1] and in assay [2] were 0.268 and 0.373, respectively.
For the molecule `CC1=C[C@]2(O)O[C@@]3(CC2=C(C)C)[C@@H](C)CC[C@@H]13` [Curcumenol] + COC(=O)c1ccc([C@H]2c3[nH]c4ccccc4c3C[C@H](C(=O)OC)N2C(=O)CCl)cc1 [RSL3], the relative cell viability in assay [1] came out at 0.369; in assay [2], 0.517.
`NC(CO)C(=O)O` (racemic) [DL-Serine] + COC(=O)c1ccc([C@H]2c3[nH]c4ccccc4c3C[C@H](C(=O)OC)N2C(=O)CCl)cc1 [RSL3]: the relative cell viability in assay [1] was determined as 0.399; in assay [2], 0.594.
For `CN(C)CCOC(=O)COc1ccc(Cl)cc1` [Meclofenoxate hydrochloride] + COC(=O)c1ccc([C@H]2c3[nH]c4ccccc4c3C[C@H](C(=O)OC)N2C(=O)CCl)cc1 [RSL3] the same measures were 0.612 and 0.574.
Turning to `CC(C)(Oc1ccc(C2CC2(Cl)Cl)cc1)C(=O)O` (configuration not stated) [Ciprofibrate] + COC(=O)c1ccc([C@H]2c3[nH]c4ccccc4c3C[C@H](C(=O)OC)N2C(=O)CCl)cc1 [RSL3], the figures for the relative cell viability in assay [1] and in assay [2] were 0.787 and 0.706, respectively.
For `O=C1c2cccc(O)c2C(=O)c2c(O)cccc21` [Antrapurol] + COC(=O)c1ccc([C@H]2c3[nH]c4ccccc4c3C[C@H](C(=O)OC)N2C(=O)CCl)cc1 [RSL3] the same measures were 0.583 and 0.537.
